# Assay results: PubChem BioAssay AID2029 (NMMLSC, 2009)
# The whole screen tested about 320,000 compounds, of which about 210 (0.066%) were called active. Shown is part of a subset that was picked to be rich in actives. A number with no mark means an inactive call.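 Rule for the calls: active = GFP response relative to DMSO above a set limit, near the screen mean plus 3 SD (cut at about 150% in these data); inconclusive = Fewer than 70 cells measured for a yeast strain; inactive = the rest.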
# Assay: TOR pathway RTG branch CIT2 reporter changes – S. cerevisiae, GFP fusion, multiplex flow cytometry, MLPCN library, primary screen (AID 2029);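 note: ratio of well median GFP fluorescence to mean of DMSO wells on the plate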
# Settings: S. cerevisiae CIT2-GFP strain, 3 h, at 10 µM, hits give high values, 100 means same as DMSO wells
row,Structure (SMILES),GFP response vs DMSO
1,COCCCNS(=O)(=O)c1cccc(S(=O)(=O)c2cccc(S(=O)(=O)NCCCOC)c2)c1,115%
2,COc1ccc(C(=O)NC2CC2)cc1OC1CCN(Cc2ccc(SC)cc2)CC1,114%
3,O=C(NCCCn1ccnc1)/C(=C\c1ccccc1F)NC(=O)c1ccccc1,93.1%
4,CC(C)(C)n1nc(Cc2cccc3ccccc23)c(C#N)c1N,91.2%
5,COc1cc(/C=C/C(=O)O)cc(S(=O)(=O)Nc2ccccc2SC)c1OC,110%
6,COc1ccccc1C(=O)NCCC(=O)NC1=NCCS1,105%
7,O=C(Nc1ccc(Cl)cc1)c1cc2nc(C3CC3)cc(C(F)(F)F)n2n1,115%
8,COc1ccc(-c2nc(CS(=O)(=O)CC(=O)NCc3cccc(Br)c3)c(C)o2)cc1,150% (active)
9,OCCN1CCOCCOCCN(CCO)CCN(CCO)CC1,90.9%
10,Cc1cccc(N(C)C(=O)c2cc(S(=O)(=O)N3CCCCC3)c[nH]2)c1,105%
11,O=C(c1cc2ccccc2o1)N1CCN(Cc2ccccc2)CC1,94.7%
12,CC[n+]1cc(C)ccc1/C=C/c1ccc(N(C)C)cc1,158% (active)
13,Cc1cc(C(=O)COc2ccccc2Cl)c(C)n1C1CC1,80.4%
14,O=C(O)CC(SCC(=O)Nc1ccc(Br)cc1)C(=O)O (configuration not stated),101%
15,COc1cc(C(=O)N(C)Cc2cccc(OC)c2OC)ccc1OCC(=O)Nc1cccc(C(F)(F)F)c1,101%
16,CCn1c(SCC(=O)Nc2nc(C)cs2)nnc1C(C)NC(=O)c1ccccc1 (configuration not stated),101%
17,COc1ccccc1N1CCN(CC(=O)Nc2ccnn2C2CCCC2)CC1,98.2%
18,Cc1cc2cc3c(N)[nH]nc3nc2cc1C,113%
19,CC(=O)NC1C(Oc2ccc(C=O)cc2)OC(COC(C)=O)C(OC(C)=O)C1OC(C)=O (configuration not stated),102%
20,CC1CC1C(=O)OCC(=O)c1c(N)n(C)c(=O)n(C)c1=O (configuration not stated),97.2%
21,CC(C)(C)OC(=O)NCCCCCNC(=O)c1[nH]cnc1C(=O)Nc1nccs1,104%
22,CCN(CC)P(=O)(/C(Cl)=C\Nc1c(C)n(C)n(-c2ccccc2)c1=O)N(CC)CC,113%
23,CS(=O)(=O)N1CCN=C1SCc1ccc(F)cc1,102%

row,Structure (SMILES),GFP response vs DMSO
1,Cc1ccccc1NC(=O)CSC(=O)c1ccccc1,102%
2,Cc1ccc2nc(N(CCN(C)C)C(=O)C3=COCCO3)sc2c1,161% (active)
3,CCCCn1c(N)c(N2CCOCC2)c(=O)n(CC(=O)NCCc2ccccc2)c1=O,105%
4,COc1ccccc1NC(=O)C[n+]1ccccc1,120%
5,C/C(=N\NC(=O)c1cc2c(s1)CCC(C)C2)c1cccnc1 (configuration not stated),104%
6,COCC(C)n1c(SCC(=O)NC2CCCCC2C)nc2ccccc2c1=O (configuration not stated),101%
7,COCCNC(=O)CN(Cc1ccco1)C(=O)CCC(=O)Nc1nccs1,105%
8,COc1ccc(Nc2cc(Sc3ccc(OC)cc3)ncn2)cc1,86.2%
9,CC(=O)N(CCCN(C)C)c1nc2ccc(C)cc2s1,111%
10,COc1ccc(C)cc1Nc1n[n+](-c2ccccc2)c(-c2cccc(Cl)c2Cl)s1,112%
11,CN1CCN(C(=O)C(=O)c2cn(CC(=O)N3CCCC3)c3ccccc23)CC1,103%
12,CN(C)S(=O)(=O)c1cccc(NC(=O)COc2ccc3ccccc3c2)c1,90.9%
13,CNc1nc(SC)nc(N(C#N)CC(=O)OC)n1,104%
14,CCN(CC)S(=O)(=O)c1ccc(OC(C)C)c(N)c1,94.4%
15,O=C(COC(=O)C12CC3CC(CC(O)(C3)C1)C2)NC12CC3CC(CC(C3)C1)C2,88.4%
16,Cc1ccc(-c2nc(CS(=O)(=O)CC(=O)NCc3ccc4c(c3)OCO4)c(C)o2)cc1,94.3%
17,O=C(Oc1cccc(C(=S)N2CCOCC2)c1)c1cccc(Cl)c1,94.4%
18,COc1ccccc1C(=O)OCC(=O)Nc1cccc(S(=O)(=O)NC2=NCCCCC2)c1,118%
19,CN(C)CCN(C(=O)C1=COCCO1)c1nc2ccc(Cl)cc2s1,92.3%
20,O=C(O)C1CCN(C(=O)c2cc(F)cc3c2OCOC3)CC1,109%
21,CCOC(=O)Cn1c(=O)oc2cc(S(=O)(=O)N(C)Cc3ccco3)ccc21,96.1%
22,CC(=O)NS(=O)(=O)c1ccc2c(c1)Cc1cc(S(=O)(=O)NC(C)=O)ccc1-2,99.9%
23,O=C(N/N=C1\CCSC1)c1cc(Cl)ccc1O,102%

row,Structure (SMILES),GFP response vs DMSO
1,CCc1ccc2[nH]c(=O)c(Cc3ccccc3)c(O)c2c1,105%
2,COc1ccccc1CCCNC(=O)C1CCC(=O)N(CCN2CCOCC2)C1 (configuration not stated),94.1%
3,O=C(COC(=O)c1cc(S(=O)(=O)N2CCOCC2)ccc1Cl)NCCc1ccccc1,98.2%
4,COC(=O)C1=C(C)N(Cc2ccccc2)C(=NCCCOC(C)C)N[C@H]1c1ccccc1,69.2%
5,CN(CC(=O)Nc1ccc(C(N)=O)cc1)S(=O)(=O)c1ccc2c(c1)OCCO2,110%
6,CN(c1ccccc1)c1ccc(/C=c2\s/c(=C(/C#N)C(=O)C(C)(C)C)n(Cc3ccco3)c2=O)cc1,352% (active)
7,COC(=O)C[n+]1cccc2ccccc21,175% (active)
8,COc1ccc(C(=O)COC(=O)c2c(C)noc2C)cc1Cl,98.9%
9,Cc1cc(C(=O)CC#N)c(C)n1-c1c(C)n(C)n(-c2ccccc2)c1=O,92.1%
10,O=C(N/C(=C\c1ccc([N+](=O)[O-])cc1)C(=O)N1CCOCC1)c1cccc(Br)c1,100%
11,COc1ccccc1N(CC(=O)NC1CCCC1)C(=O)C1(C)CC(=O)N=C2C=CC(C)=CN21 (configuration not stated),104%
12,O=c1[nH]c(CN2CCN(S(=O)(=O)c3ccc4c(c3)OCCO4)CC2)nc2sc3c(c12)CCCC3,101%
13,O=C(NCc1cc(F)cc(C(F)(F)F)c1)C1CCC(=O)N(C2CCCC2)C1 (configuration not stated),98.4%
14,CCCCC(=O)N(c1ccc(OC)cc1)C1C=CS(=O)(=O)C1 (configuration not stated),108%
15,CC(=O)Nc1ccc(S(=O)(=O)Nc2ccc(-c3ccc4nnc(C)n4n3)cc2)cc1,102%
16,CCC(=C/c1sc2ccc3ccccc3c2[n+]1C)/C=C1\Sc2ccc3ccccc3c2N1C,189% (active)
17,Cc1c(C2=CCN(S(=O)(=O)c3ccc(Cl)cc3)CC2)c2ccccc2n1C,98.5%
18,CCCCCC1CC(COc2ccccc2)OC1=O (configuration not stated),96.7%
19,CCOC(=O)c1c(CN(C)C)n(-c2ccccc2)c2cc(Br)c(O)cc12,101%
20,O=C1Nc2cc(Cl)c(Cl)cc2N(O)N1c1cc(Cl)cc(Cl)c1,97.6%
21,COc1ccc(/C=N/NC(=O)C(C)N(c2ccc(OC)cc2)S(C)(=O)=O)cc1 (configuration not stated),109%
22,COc1ccc(CNS(=O)(=O)c2cc(-c3cc(C)no3)ccc2C(C)C)cc1,95.4%
23,CCOc1ccc(Nc2nc(Cc3nnc(SCC(=O)c4ccc(C)cc4)o3)cs2)cc1,89.8%

row,Structure (SMILES),GFP response vs DMSO
1,O=C(NN1C(=O)C2CCCCC2C1=O)c1ccco1 (configuration not stated),104%
2,CCCN(C(=O)CSc1nnc(N)s1)c1c(N)n(Cc2ccccc2)c(=O)[nH]c1=O,102%
3,COc1cc(CO)c(C2(CO)CCCC2)cc1OC,94.8%
4,CCc1ccc(Oc2coc3cc(O)ccc3c2=O)cc1,94.9%
5,Cc1ccc2nc(-c3ccc(NC(=O)CN(C)S(=O)(=O)c4ccccc4)cc3)sc2c1,111%
6,O=C(NCc1nnc(SCC(=O)N2CCCc3ccccc32)o1)c1ccccc1F,91.6%
7,CCCCCc1nnc(NC(=O)c2ccc(=O)n(C)n2)s1,113%
8,O=C(c1cc(COc2c(F)cccc2F)on1)N1CCSCC1,99.2%
9,CN1CCC(=NNC(=O)CN(c2cccc(Cl)c2)S(C)(=O)=O)CC1,95.2%
10,COc1ccc(CCNC(=O)C(=O)Nc2ccc3nc4n(c(=O)c3c2)CCCCC4)cc1OC,96.1%
11,Cc1ccc2c(=O)oc(N(C)C)nc2c1,105%
12,NC(=S)Nc1c(Cl)cccc1Cl,104%
13,Cc1ccc(S(=O)(=O)NCCCn2ccnc2)cc1C(=O)NC(C)C,99.8%
14,CCN(CC(=O)Nc1c(F)cccc1F)C(=O)CN1c2cccc3cccc(c23)S1(=O)=O,104%
15,COc1ccc(NC(=O)CCn2ccnc2)c(OC)c1,106%
16,Cc1ccc(NC(=O)CN(C)C(=O)COC(=O)C(C)(C)Oc2ccc(Cl)cc2)cc1,109%
17,O=C(CC1OC(=O)c2ccccc21)NC1CCCCC1 (configuration not stated),109%
18,Cc1cc(C)cc(NS(=O)(=O)Cc2ccccc2)c1,103%
19,COc1ccc([C@H]2CC(=O)C=C(/C=C/c3ccc(Cl)cc3)C2)cc1,104%
20,CC(=O)c1ccc(S(=O)(=O)NCc2nnnn2-c2ccccc2)cc1,108%
21,CN(Cc1ccccc1)C(=O)C(=O)c1cn(CC(=O)N2CCCC2)c2ccccc12,154% (active)
22,Nc1ccc(C(=O)OCC(=O)NC2CCS(=O)(=O)C2)cc1[N+](=O)[O-] (configuration not stated),91.7%
23,COc1cc(OC)cc(-c2c(C#Cc3ccsc3)c3cc(-c4ccc(SC)cc4)ccc3n2C)c1,109%
